Unmarked numbers belong to inactive results. Some of the results follow. Records with an inconclusive call do not appear. Calls of active or inactive are those of the source. Calls come from the whole dose curve; as a rule, active = well fitted curve in the direction sought with a large enough effect; inconclusive = small, poorly fitted or top-dose-only effect, or another doubt; inactive = no such curve, though single readings can be large; an effect the other way counts as inactive or inconclusive.

Chain of Bifunctional 3'-5' exonuclease/ATP-dependent helicase WRN (Homo sapiens) (Q14191 whole entry, looked up): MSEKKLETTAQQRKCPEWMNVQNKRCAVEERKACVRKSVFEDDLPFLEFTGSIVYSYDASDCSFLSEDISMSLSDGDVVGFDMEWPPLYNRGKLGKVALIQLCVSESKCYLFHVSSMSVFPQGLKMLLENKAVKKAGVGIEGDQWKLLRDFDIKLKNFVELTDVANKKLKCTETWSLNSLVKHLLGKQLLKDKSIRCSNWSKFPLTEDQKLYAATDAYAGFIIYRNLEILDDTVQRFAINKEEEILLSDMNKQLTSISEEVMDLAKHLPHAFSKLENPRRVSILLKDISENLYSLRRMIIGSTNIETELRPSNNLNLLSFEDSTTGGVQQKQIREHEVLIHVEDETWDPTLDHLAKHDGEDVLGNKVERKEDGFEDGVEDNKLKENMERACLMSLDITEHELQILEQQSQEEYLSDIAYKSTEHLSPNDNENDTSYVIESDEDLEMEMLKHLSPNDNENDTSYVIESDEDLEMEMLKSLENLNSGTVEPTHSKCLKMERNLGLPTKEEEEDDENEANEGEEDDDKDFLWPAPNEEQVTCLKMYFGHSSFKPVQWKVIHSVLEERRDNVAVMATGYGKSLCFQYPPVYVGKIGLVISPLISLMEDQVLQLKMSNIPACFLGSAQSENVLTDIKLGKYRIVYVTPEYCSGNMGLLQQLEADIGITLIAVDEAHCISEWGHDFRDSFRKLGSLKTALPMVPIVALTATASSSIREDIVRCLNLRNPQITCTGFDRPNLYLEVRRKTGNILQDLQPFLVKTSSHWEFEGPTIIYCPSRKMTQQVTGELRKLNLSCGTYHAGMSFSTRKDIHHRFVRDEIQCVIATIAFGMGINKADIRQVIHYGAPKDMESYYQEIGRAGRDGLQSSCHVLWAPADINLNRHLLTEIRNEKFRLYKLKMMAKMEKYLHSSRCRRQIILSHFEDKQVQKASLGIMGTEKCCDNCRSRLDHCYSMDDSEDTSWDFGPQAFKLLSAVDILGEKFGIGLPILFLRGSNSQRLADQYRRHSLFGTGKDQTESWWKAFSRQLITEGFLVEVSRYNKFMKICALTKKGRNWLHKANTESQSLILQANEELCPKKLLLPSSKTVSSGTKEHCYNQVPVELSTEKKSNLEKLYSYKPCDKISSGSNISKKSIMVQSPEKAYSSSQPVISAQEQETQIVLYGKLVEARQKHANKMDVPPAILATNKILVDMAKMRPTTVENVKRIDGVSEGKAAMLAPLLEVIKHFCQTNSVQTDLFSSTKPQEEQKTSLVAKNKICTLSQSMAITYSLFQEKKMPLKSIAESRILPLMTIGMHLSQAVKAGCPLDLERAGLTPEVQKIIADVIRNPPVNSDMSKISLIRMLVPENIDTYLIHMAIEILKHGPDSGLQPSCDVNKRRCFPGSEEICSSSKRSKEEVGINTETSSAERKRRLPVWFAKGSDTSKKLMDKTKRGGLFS
Chain of Phosphoglycerate kinase, glycosomal (Trypanosoma brucei brucei) (P07378 whole entry, looked up): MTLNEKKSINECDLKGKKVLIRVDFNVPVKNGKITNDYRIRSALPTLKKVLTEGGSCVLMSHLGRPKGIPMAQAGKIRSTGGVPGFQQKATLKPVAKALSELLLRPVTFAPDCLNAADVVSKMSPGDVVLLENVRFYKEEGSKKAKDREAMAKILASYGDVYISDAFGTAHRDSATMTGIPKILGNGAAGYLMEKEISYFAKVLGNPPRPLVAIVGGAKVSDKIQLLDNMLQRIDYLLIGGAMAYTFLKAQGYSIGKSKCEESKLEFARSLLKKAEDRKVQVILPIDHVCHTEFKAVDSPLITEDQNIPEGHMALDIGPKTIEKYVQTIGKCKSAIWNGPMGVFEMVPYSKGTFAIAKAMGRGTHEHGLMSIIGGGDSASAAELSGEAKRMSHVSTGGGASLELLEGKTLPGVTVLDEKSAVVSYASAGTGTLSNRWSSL

System in one assay: not listed separately
As to the kind of experiment: qHTS for small molecule inhibitors of Yes1 kinase: Counter Assay (AID 686950).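 Note: no kinase present so only ADP-Glo detection of a fixed ADP amount is tested; luminescence from ADP-Glo reporting ADP in a fixed ATP and ADP mixture; 0% = DMSO wells with ATP plus ADP and -100% = ATP-only wells without ADP.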 The conditions noted are these: series mostly up to 76.9 µM; activity change, negative = inhibition: at the top concentration. The method in brief: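 Enzyme-free ADP-Glo interference check: compounds were preincubated 20 min in buffer, then an ATP/ADP mix (0.08 mM ATP, 0.02 mM ADP final) was added for 60 min at room temperature before two-step ADP-Glo luminescence detection.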
(qHTS replaces the single test concentration by a dilution series.)
For the compound `CC(=O)NCc1cccc(C#Cc2cncnc2Nc2ccc(OCc3cccc(F)c3)c(Cl)c2)c1`, the “activity change, negative = inhibition” value is -1.46%.

Turning to `CCc1nccc2c1nc(-c1nonc1N)n2CC`, the “activity change, negative = inhibition” value is 4.09%.

On to `COc1cc(N2CCN(C(C)C)CC2)ccc1Nc1nc(Nc2cccc3ncccc23)c2cc[nH]c2n1`, for which the “activity change, negative = inhibition” value is 3.26%.

As for `COc1ccc(C2=C(N3CCc4ccccc43)C(=O)NC2=O)cc1`, the “activity change, negative = inhibition” value was -0.99%.

For `Cc1cccc2c(N=Nc3ccc(S(N)(=O)=O)cc3)c(O)[nH]c12`, the “activity change, negative = inhibition” value is 0.144%.

Consider `O=C(OC1CNC(C#Cc2cc3ncnc(Nc4ccc5c(ccn5Cc5cc(F)ccc5F)c4)c3s2)C1)N1CCOCC1` (stereo not drawn), for which the “activity change, negative = inhibition” value was -3.15%.

As for `CCCN1CCCC(c2ccc(Nc3nc(Nc4cc(F)ccc4C(N)=O)c4cc[nH]c4n3)c(OC)c2)C1` (stereo not drawn), the “activity change, negative = inhibition” value is 251%.

Turning to `Cc1cc(-c2ccccn2)cc(C)c1C=Cc1cncc(-c2nn[nH]n2)c1`, the “activity change, negative = inhibition” value is -1.94%.

As for `CNC(=O)c1cccc(C#Cc2cncnc2Nc2ccc(OCc3cccc(F)c3)c(Cl)c2)c1`, the “activity change, negative = inhibition” value is 1.17%.

For the compound `Cc1ccc(NC(=O)c2ccoc2)cc1-c1ccc(C(=O)NCC2CC2)cc1`, the “activity change, negative = inhibition” value is -2.26%.

Regarding `Cc1cccc(Nc2ncc(-c3ccccc3)o2)c1`, the “activity change, negative = inhibition” value is -3.11%.

In the case of `c1cnn2ncc(-c3ccnc(Nc4ccc5c(c4)OCCO5)n3)c2c1`, the “activity change, negative = inhibition” value was -1.82%.

With `Nc1nccc(-c2c(-c3ccc(F)cc3)nn3cc(C(F)(F)F)ccc23)n1`, the “activity change, negative = inhibition” value was 4.35%.

For `NS(=O)(=O)c1ccc(Nc2ncc(-c3ccccc3)o2)cc1`, the “activity change, negative = inhibition” value is 4.27%.

Regarding `CCn1c(-c2nonc2N)nc2c(C#CC(C)(C)O)ncc(OC3CCNCC3)c21`, the “activity change, negative = inhibition” value is 0.134%.

As for `CCn1c(-c2nonc2N)nc2ccncc21`, the “activity change, negative = inhibition” value was 2.56%.

Consider `CN(C)CCCNc1nccc(-c2c(-c3ccc(F)cc3)nn3cc(C(F)(F)F)ccc23)n1`, for which the “activity change, negative = inhibition” value was -1.16%.

For the compound `c1ccc(Cc2nc3ccc(Nc4ncnc5ccccc45)cc3[nH]2)cc1`, the “activity change, negative = inhibition” value was -1.48%.

With `COc1ccc2cc(-c3c(-c4ccncc4)nc(-c4ccc(S(C)=O)cc4)n3C)ccc2c1` (stereo not drawn), the “activity change, negative = inhibition” value was -0.218%.

Consider `CCCN1CCC=C(c2ccc(Nc3nc(Nc4ccccc4C(N)=O)c4cc[nH]c4n3)c(C)c2)C1`, for which the “activity change, negative = inhibition” value is 323%.

Turning to `COc1cc(N2CCN(C(C)C)CC2)ccc1Nc1nc(Nc2ccc(F)cc2C(N)=O)c2cc[nH]c2n1`, the “activity change, negative = inhibition” value is 258%.

For a further assay, the target named is Phosphoglycerate kinase, glycosomal (Trypanosoma brucei brucei) (UniProt P07378). Kind of assay: qHTS for inhibitors of Phosphogylcerate Kinase: Hit Validation Screen (AID 686980). Note: potency is the fitted concentration of half-maximal effect; nearly all actives have a fitted effect of over 65% in size. The conditions noted are these: TbPGK coupled GAPDH assay, Kinase-Glo luminescence. The procedure, abridged:
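Luminescent ATP detection (Kinase-Glo Plus) follows a 60-minute room-temperature incubation, with wells lacking PGK as controls. Buffer: 100 mM TEA (pH 7.6), 5 mM MgCl2, 0.01% Tween-20. Coupling enzyme GAPDH (100 nM final) supplies unstable 1,3-BPG in-well.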
`Cc1ccc(C(=O)O)cc1-c1ccc(/C=C2\SC(=O)N(CC(=O)Nc3ccc4c(c3)OCO4)C2=O)o1`: the Potency is 8.19 µM (active).

Regarding `Cc1nonc1C(=O)N/N=C/c1ccc(O)cc1`, the Potency is 5.8 µM (active).

Regarding `O=C(CSc1nc2ccccc2c(=O)[nH]1)Nc1nc(-c2ccc(Br)cc2)cs1`, the Potency was 4.11 µM (active).

As for `Cc1ccnc(NC(=O)c2ccoc2C)c1`, the Potency is 14.6 µM (active).

For the compound `Cc1ccc(-c2nc(SCc3ccc(Br)cc3)n3[nH]c(=O)cc3n2)cc1`, the Potency was 9.19 µM (active).

With `COc1ccc(Cl)cc1NC(=O)CCS(=O)(=O)c1ccc(Br)cc1`, the Potency is 5.17 µM (active).

Consider `C=CC1=C(C(=O)O)N2C(=O)[C@@H](NC(=O)/C(=N/OCC(=O)O)c3csc(N)n3)[C@H]2SC1`, for which the Potency was 0.116 µM (active).

Regarding `Cc1c(CC(=O)N2CCN(C(=O)C3COc4ccccc4O3)CC2)c(=O)oc2c(O)c(O)ccc12` (stereo not drawn), the Potency is 2.59 µM (active).

On to `O=C1/C(=C/c2cccs2)CCc2ccccc21`, for which the Potency is 14.6 µM (active).

Turning to `O=C(Oc1ccc(-c2nc(-c3ccccn3)no2)cc1)c1ccccc1`, the Potency was 16.3 µM (active).

Consider `COCCCn1c(Cc2csc(Nc3cccc(Cl)c3)n2)nnc1SCC(=O)OC1CCCCC1`, for which the Potency is 9.19 µM (active).

As for `C=CCn1c(C)cc(C2=NNC(=NCC)SC2)c1C`, the Potency is 11.6 µM (active).

The target in the next assay is DNA polymerase iota (Homo sapiens) (UniProt Q9UNA4). Kind of assay: qHTS for Inhibitors of Polymerase Iota: Confirmatory Assay for Cherry-picked Compounds (AID 720496). Note: potency is the fitted concentration of half-maximal effect. The conditions noted are these: Pol iota primer extension, TAMRA/BHQ fluorescence. The method in brief: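 Read-out is TAMRA fluorescence (525 nm excitation, 598 nm emission) at 0 and 10 min. It reflects strand displacement from a BHQ-2-quenched template by 10 nM Pol iota, with 50 nM final substrate after 15 min compound preincubation.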
Chain of DNA polymerase iota (Homo sapiens) (Q9UNA4 whole entry, looked up): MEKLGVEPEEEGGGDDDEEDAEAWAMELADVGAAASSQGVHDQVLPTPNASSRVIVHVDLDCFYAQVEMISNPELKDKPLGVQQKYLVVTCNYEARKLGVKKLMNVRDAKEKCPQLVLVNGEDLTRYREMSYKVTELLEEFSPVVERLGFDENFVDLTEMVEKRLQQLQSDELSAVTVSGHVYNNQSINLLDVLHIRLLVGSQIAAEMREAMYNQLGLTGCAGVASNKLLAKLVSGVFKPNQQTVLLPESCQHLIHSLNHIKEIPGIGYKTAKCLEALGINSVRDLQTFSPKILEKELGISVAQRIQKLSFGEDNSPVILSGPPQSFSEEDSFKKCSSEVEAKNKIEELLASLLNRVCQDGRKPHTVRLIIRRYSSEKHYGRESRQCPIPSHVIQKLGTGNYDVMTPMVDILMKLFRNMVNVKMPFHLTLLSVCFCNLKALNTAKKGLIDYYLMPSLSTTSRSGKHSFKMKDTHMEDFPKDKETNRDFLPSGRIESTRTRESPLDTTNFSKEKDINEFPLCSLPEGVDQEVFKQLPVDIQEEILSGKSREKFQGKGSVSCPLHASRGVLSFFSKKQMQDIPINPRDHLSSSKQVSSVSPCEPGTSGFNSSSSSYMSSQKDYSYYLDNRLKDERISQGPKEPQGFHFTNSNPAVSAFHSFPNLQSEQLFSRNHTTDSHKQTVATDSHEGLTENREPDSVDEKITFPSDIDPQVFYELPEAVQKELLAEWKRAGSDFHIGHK
As to `Cc1ccc(C(=O)O)cc1-c1ccc(/C=C2\SC(=O)N(CC(=O)Nc3ccc4c(c3)OCO4)C2=O)o1`, the Potency was 7.52 µM (active).

`O=C1COc2c1ccc(O)c2O`: the Potency was 33.6 µM (active).

For the compound `O=C(c1cc2c(s1)CCC2)N1CCN(c2ccccc2)CC1`, the Potency is 37.7 µM (active).

Turning to `O=C(CSc1nc2ccccc2c(=O)[nH]1)Nc1nc(-c2ccc(Br)cc2)cs1`, the Potency was 21.2 µM (active).

As for `ON=C1/C(=N\O)CC2(C/C1=N/O)OCCO2`, the Potency was 59.7 µM (active).

In the case of `COc1ccc(Cl)cc1NC(=O)CCS(=O)(=O)c1ccc(Br)cc1`, the Potency is 18.9 µM (active).

Consider `Cc1cc(/C=C2\SC(=O)N(C)C2=O)c(C)n1-c1cccc(C(=O)O)c1`, for which the Potency was 47.4 µM (active).

For the compound `O=C(N/N=C/c1ccco1)c1ccc(C(=O)N/N=C/c2ccco2)o1`, the Potency was 42.3 µM (active).

For `C=CC1=C(C(=O)O)N2C(=O)[C@@H](NC(=O)/C(=N/OCC(=O)O)c3csc(N)n3)[C@H]2SC1`, the Potency was 2.67 µM (active).

Consider `Cc1c(CC(=O)N2CCN(C(=O)C3COc4ccccc4O3)CC2)c(=O)oc2c(O)c(O)ccc12` (stereo not drawn), for which the Potency was 15 µM (active).

Consider `CCN(c1ccc(Cl)cc1)S(=O)(=O)c1nnc(NC(=O)c2ccco2)s1`, for which the Potency was 75.2 µM (active).

With `Cc1cc(/C=N/Nc2ccc([N+](=O)[O-])cn2)c(C)n1-c1cccc(C(=O)O)c1`, the Potency is 67 µM (active).

The target of a further assay is Bifunctional 3'-5' exonuclease/ATP-dependent helicase WRN (Homo sapiens) (UniProt Q14191). Kind of assay: qHTS for Inhibitors of WRN Helicase: Confirmatory Assay for Cherry-picked Compounds. (AID 720497). Note: potency is the fitted concentration of half-maximal effect; nearly all actives have a fitted effect of over 65% in size. To be noted: WRN helicase DNA unwinding, fluorescence kinetic; series mostly up to 57.1 µM; activity, negative = inhibition: at the top concentration. The procedure, abridged:
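Kinetic fluorescence helicase read-out (525 nm excitation, 598 nm emission) on a forked duplex substrate at 100 nM with 2 mM ATP. Enzyme: 20 nM WRN, exposed to compound for 15 min at room temperature. Responses normalized to buffer-only and positive-control wells.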
`Cc1ccc(-c2nc(SCc3ccc(Br)cc3)n3[nH]c(=O)cc3n2)cc1`: the Potency is 13.6 µM (active).

In the case of `COc1ccc(Cl)cc1NC(=O)CCS(=O)(=O)c1ccc(Br)cc1`, the Potency was 21.5 µM (active).

Turning to `Cc1c(CC(=O)N2CCN(C(=O)C3COc4ccccc4O3)CC2)c(=O)oc2c(O)c(O)ccc12` (stereo not drawn), the Potency was 2.41 µM (active).

(Values after PubChem BioAssay (NCATS).)
